Assay results reported in PubChem BioAssay (NCATS).
Inconclusive results are not listed. Activity calls are given as the source filed them. Unless noted, calls come from the whole dose curve; as a rule, active = well fitted curve in the direction sought with a large enough effect; inconclusive = small, poorly fitted or top-dose-only effect, or another doubt; inactive = no such curve, though single readings can be large; an effect the other way counts as inactive or inconclusive.

Key:
[1] = target: T1, Tyrosine-protein phosphatase non-receptor type substrate 1 (Homo sapiens) + Leukocyte surface antigen CD47 (Homo sapiens) (UniProt P78324+Q08722); test: CD47-SIRPalpha protein protein interaction - LANCE assay qHTS validation (AID 1347057; active = well fitted curve in the direction sought with a large enough effect in the signal ratio, with a control signal flat, not every such curve was filed as active; the % refers to the signal ratio; note: series mostly up to about 38 µM)
In short: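 Inhibition of soluble CD47/SIRPalpha ectodomain association by titrated compounds, measured as 665/615 nm time-resolved FRET ratio after sequential 30 min room-temperature incubations.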

[2] = target: T1, Tyrosine-protein phosphatase non-receptor type substrate 1 (Homo sapiens) + Leukocyte surface antigen CD47 (Homo sapiens); test: CD47-SIRPalpha protein protein interaction - HTRF assay qHTS validation (AID 1347058; active = well fitted curve in the direction sought with a large enough effect in the signal ratio, not every such curve was filed as active; the % refers to the signal ratio; note: series mostly up to about 38 µM)
In short: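 Soluble extracellular domains (6His-CD47, Avi-tag-biotinylated SIRPalpha) in PBS pH 7.4 with 0.05% IGEPAL CA-630. Compounds were preincubated 30 min at RT with CD47 and anti-His-Eu, then SIRPalpha and SAV-XL665 were added. TR-FRET 665/615 ratio.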

[3] = target: T1, Tyrosine-protein phosphatase non-receptor type substrate 1 (Homo sapiens) + Leukocyte surface antigen CD47 (Homo sapiens); test: CD47-SIRPalpha protein protein interaction - Alpha assay qHTS validation (AID 1347059);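 note: bead proximity luminescence from CD47 binding SIRPalpha after compound preincubation with SIRPalpha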; note: potency is the fitted concentration of half-maximal effect
In short: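 SIRPalpha-biotin 25 nM + cpd, 30 min RT, dark; add CD47-His 12.5 nM, 30 min; add Ni-NTA/SAV beads 10 ug/mL, 30 min; AlphaScreen. Buffer PBS pH 7.4 + 0.05% IGEPAL CA-630. Non-biotinylated SIRPalpha as control inhibitor.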

[4] = target: Parathyroid hormone/parathyroid hormone-related peptide receptor (Homo sapiens) (UniProt Q03431); test: qHTS for PTHR1 Agonists: Optimization Screen against the NCGC LOPAC library (AID 1347079);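 note: GloSensor cAMP luminescence in HEK-293 GP2 cells expressing human PTHR1 with IBMX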
In short: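 HEK-293 GP2 cells, PTHR1 + GloSensor cAMP; 3000 cells/well, o/n. Luciferin + IBMX 0.5mM each (stock), 1 hr 37C. Cpd titration, 1 hr 37C. Lum after 15 min RT. Ctrl M-PTH(1-15) top 10uM.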

[5] = qHTS of pediatric cancer cell lines to identify multiple opportunities for drug repurposing: Primary screen for TC32 cells (AID 1347089); note: nearly all actives have a fitted effect of over 60% in size
In short: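 Luminescent CellTiter-Glo read-out of metabolically active TC32 cells after 48 h compound exposure. Primary: MIPE 11-point, 0.78 nM–46 µM; NPC 8-point, 0.59 nM–46 µM. Confirmatory: 11-point dilutions.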

[6] = qHTS of pediatric cancer cell lines to identify multiple opportunities for drug repurposing: Primary screen for DAOY cells (AID 1347090); note: series mostly up to about 46 µM; nearly all actives have a fitted effect of over 55% in size
In short: (§1)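 Viability measured as metabolically active cells via CellTiter-Glo luminescence following 48 hours of compound exposure, 11-point dilutions in confirmatory testing. 500-1,000 cells/well plated 5 hours before dosing; controls were DMSO and 2.3 µM bortezomib.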

[7] = qHTS of pediatric cancer cell lines to identify multiple opportunities for drug repurposing: Primary screen for SJ-GBM2 cells (AID 1347091)
In short: as §1

[8] = qHTS of pediatric cancer cell lines to identify multiple opportunities for drug repurposing: Primary screen for A673 cells (AID 1347092); note: nearly all actives have a fitted effect of over 45% in size
In short: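 A673 cells (500-1,000 cells/well in growth media) were pre-incubated 5 h at 37 degrees C, then exposed to compounds for 48 h. Viability was read as CellTiter-Glo luminescence; concentration-response curves came directly from the primary screen.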

[9] = qHTS of pediatric cancer cell lines to identify multiple opportunities for drug repurposing: Primary screen for SK-N-MC cells (AID 1347093); note: potency is the fitted concentration of half-maximal effect
In short: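 Metabolically active cells were quantified by ATP-dependent luminescence (CellTiter-Glo, 15 min at room temperature) following 48 h treatment. Cells had been plated at 500-1,000 per well and settled for 5 h beforehand.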

[10] = qHTS of pediatric cancer cell lines to identify multiple opportunities for drug repurposing: Primary screen for BT-37 cells (AID 1347094); note: series mostly up to about 57 µM
In short: (§2)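 Quantitative HTS format: each compound titrated (MIPE 11 points from 0.78 nM, NPC 8 points from 0.59 nM) onto cells plated 5 hours earlier. After 48 h at 37 degrees C, CellTiter-Glo luminescence was recorded.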

[11] = qHTS of pediatric cancer cell lines to identify multiple opportunities for drug repurposing: Primary screen for NB-EBc1 cells (AID 1347095); note: potency is the fitted concentration of half-maximal effect
In short: as §2

[12] = qHTS of pediatric cancer cell lines to identify multiple opportunities for drug repurposing: Primary screen for U-2 OS cells (AID 1347096); note: nearly all actives have a fitted effect of over 50% in size
In short: (§3)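 Viability after 48 h compound treatment at 37C, 500-1,000 cells/well, read as ATP luminescence with CellTiter-Glo. Primary screens used 11-point (MIPE, 0.78 nM-46 µM) or 8-point (NPC, 0.59 nM-46 µM) final concentrations; follow-up screens used 11-point dilutions.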

[13] = qHTS of pediatric cancer cell lines to identify multiple opportunities for drug repurposing: Primary screen for Saos-2 cells (AID 1347097); note: nearly all actives have a fitted effect of over 40% in size
In short: as §2

[14] = qHTS of pediatric cancer cell lines to identify multiple opportunities for drug repurposing: Primary screen for SK-N-SH cells (AID 1347098);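 note: DMSO served as neutral control and bortezomib at 2.3 µM as positive control; nearly all actives have a fitted effect of over 65% in size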
In short: (§4)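 Cells (500-1,000/well) rested 5 h, then received compounds for 48 h; metabolically active cells were measured by CellTiter-Glo luminescence. Final concentrations spanned up to 46 µM (MIPE, 11-point) or 0.59 nM-46 µM (NPC, 8-point) in primary screens, 11-point in follow-ups.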

[15] = qHTS of pediatric cancer cell lines to identify multiple opportunities for drug repurposing: Primary screen for NB1643 cells (AID 1347099); note: nearly all actives have a fitted effect of over 50% in size
In short: as §2

[16] = qHTS of pediatric cancer cell lines to identify multiple opportunities for drug repurposing: Primary screen for LAN-5 cells (AID 1347100); note: potency is the fitted concentration of half-maximal effect
In short: as §3

[17] = qHTS of pediatric cancer cell lines to identify multiple opportunities for drug repurposing: Primary screen for BT-12 cells (AID 1347101); note: nearly all actives have a fitted effect of over 25% in size
In short: as §4

[18] = qHTS of pediatric cancer cell lines to identify multiple opportunities for drug repurposing: Primary screen for Rh18 cells (AID 1347102); note: nearly all actives have a fitted effect of over 65% in size
In short: as §3

[19] = qHTS of pediatric cancer cell lines to identify multiple opportunities for drug repurposing: Primary screen for OHS-50 cells (AID 1347103); note: nearly all actives have a fitted effect of over 40% in size
In short: as §4

[20] = qHTS of pediatric cancer cell lines to identify multiple opportunities for drug repurposing: Primary screen for RD cells (AID 1347104); note: nearly all actives have a fitted effect of over 55% in size
In short: as §2

Measured: Potency

Chain of Parathyroid hormone/parathyroid hormone-related peptide receptor (Homo sapiens) (Q03431 whole entry, looked up): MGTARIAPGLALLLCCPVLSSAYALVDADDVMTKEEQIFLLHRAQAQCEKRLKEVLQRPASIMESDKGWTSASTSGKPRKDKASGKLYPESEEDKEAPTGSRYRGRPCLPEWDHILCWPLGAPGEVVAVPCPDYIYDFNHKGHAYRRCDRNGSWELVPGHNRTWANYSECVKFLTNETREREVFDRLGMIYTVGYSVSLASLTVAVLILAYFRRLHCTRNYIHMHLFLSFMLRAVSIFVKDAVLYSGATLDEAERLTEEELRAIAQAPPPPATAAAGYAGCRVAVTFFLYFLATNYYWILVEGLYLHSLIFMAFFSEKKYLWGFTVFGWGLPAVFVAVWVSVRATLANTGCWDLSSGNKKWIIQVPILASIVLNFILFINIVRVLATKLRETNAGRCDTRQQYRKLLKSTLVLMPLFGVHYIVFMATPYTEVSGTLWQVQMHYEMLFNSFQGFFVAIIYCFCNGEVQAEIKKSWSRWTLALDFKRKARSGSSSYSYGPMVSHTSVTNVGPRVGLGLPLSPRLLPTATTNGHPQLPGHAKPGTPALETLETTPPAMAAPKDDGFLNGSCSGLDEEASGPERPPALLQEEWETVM
T1 sequence (P78324 whole entry, looked up, the tested form may be a part): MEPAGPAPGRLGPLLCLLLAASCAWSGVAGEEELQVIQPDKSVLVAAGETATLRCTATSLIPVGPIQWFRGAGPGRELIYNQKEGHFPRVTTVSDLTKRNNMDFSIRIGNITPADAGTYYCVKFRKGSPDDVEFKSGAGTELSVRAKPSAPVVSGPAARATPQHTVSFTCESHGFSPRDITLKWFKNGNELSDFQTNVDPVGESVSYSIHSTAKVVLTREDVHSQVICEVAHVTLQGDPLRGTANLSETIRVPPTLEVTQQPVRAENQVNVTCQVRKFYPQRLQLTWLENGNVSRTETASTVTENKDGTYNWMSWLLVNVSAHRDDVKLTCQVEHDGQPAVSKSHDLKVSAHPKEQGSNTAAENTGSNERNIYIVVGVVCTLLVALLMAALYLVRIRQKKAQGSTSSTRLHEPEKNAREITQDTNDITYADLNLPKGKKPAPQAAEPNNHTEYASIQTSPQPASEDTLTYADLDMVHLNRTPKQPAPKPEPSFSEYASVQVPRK
T1 sequence (Q08722 whole entry, looked up, the tested form may be a part): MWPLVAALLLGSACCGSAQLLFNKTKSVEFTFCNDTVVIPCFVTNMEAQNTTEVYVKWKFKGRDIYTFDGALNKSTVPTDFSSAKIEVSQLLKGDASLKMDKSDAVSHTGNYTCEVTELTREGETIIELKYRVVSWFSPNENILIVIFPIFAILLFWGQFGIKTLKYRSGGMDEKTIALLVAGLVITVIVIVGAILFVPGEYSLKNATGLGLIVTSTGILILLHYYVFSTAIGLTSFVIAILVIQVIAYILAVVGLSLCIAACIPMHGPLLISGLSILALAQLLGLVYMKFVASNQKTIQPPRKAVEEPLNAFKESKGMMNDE

CC1(C)CCC(NC(=O)[C@@H](N)CCC(=O)O)CC1
inactive: [1] | [2] | [3] | [4]

COC(=O)[C@H]1[C@H]2C[C@H]3c4[nH]c5ccccc5c4CCN3C[C@H]2CC[C@@H]1O
inactive: [4]

CCCCC(=O)O[C@]1(C(=O)CO)CC[C@H]2[C@@H]3CCC4=CC(=O)CC[C@]4(C)[C@H]3[C@@H](O)C[C@@]21C
inactive: [5] | [6] | [7] | [8] | [9] | [10] | [11] | [12] | [13] | [14] | [15] | [16] | [17]

CC(=O)O[C@H]1C[C@@H]2CC[C@@H]3[C@H](CC[C@@]4(C)[C@H]3C[C@H]([N+]3(C)CCCCC3)[C@@H]4OC(C)=O)[C@@]2(C)C[C@@H]1[N+]1(C)CCCCC1
inactive: [1] | [2] | [3] | [4]

C[C@@H]1C(=O)NC2=Nc3cccc(Cl)c3CN21
inactive: [1] | [2] | [3] | [4]

CCCN1CCCC[C@H]1C(=O)Nc1c(C)cccc1C
inactive: [5] | [6] | [7] | [8] | [9] | [10] | [11] | [12] | [13] | [14] | [15] | [16] | [17] | [18] | [19]

CC[C@H](C)C(=O)O[C@H]1CCC=C2C=C[C@H](C)[C@H](CC[C@@H]3C[C@@H](O)CC(=O)O3)[C@H]21
inactive: [1] | [2] | [3] | [4]

C[C@]12CC[C@@H]3c4ccc(O)cc4CC[C@H]3[C@@H]1CC[C@@H]2O
inactive: [4]

CC1(C)OC[C@@H](COC(=O)CCc2ccc(OC[C@@H](O)CNCCNC(=O)N3CCOCC3)cc2)O1
inactive: [5] | [6] | [7] | [8] | [9] | [10] | [11] | [12] | [13] | [14] | [15] | [16] | [17] | [18] | [19]

CNCCC=C1c2ccccc2CCc2ccccc21
inactive: [1] | [2] | [3] | [4]

CCCC1O[C@@H]2C[C@H]3[C@@H]4CCC5=CC(=O)C=C[C@]5(C)[C@H]4[C@@H](O)C[C@]3(C)[C@]2(C(=O)CO)O1 (stereo partly drawn)
inactive: [1] | [2] | [3] | [4]

O=C1CCC(c2ccc(-n3ccnc3)cc2)=NN1
inactive: [1] | [2] | [3] | [4]

N[C@@H](Cc1cnc[nH]1)C(=O)O
active: [3] 13.1 µM
inactive: [1] | [2] | [4]

Oc1ccc(O)cc1
inactive: [1] | [2] | [3] | [4] | [7] | [10] | [12] | [13] | [14] | [18] | [20]
active: [9] 26.6 µM | [11] 6.68 µM | [16] 7.5 µM

Cc1c(C(N)=O)cc([N+](=O)[O-])cc1[N+](=O)[O-]
inactive: [5] | [6] | [7] | [8] | [9] | [10] | [11] | [12] | [13] | [14] | [15] | [16] | [17] | [18] | [19]

CC1(C)O[C@@H]2[C@@H](CO[C@@]3(COS(N)(=O)=O)OC(C)(C)O[C@@H]23)O1
inactive: [5] | [6] | [7] | [8] | [9] | [10] | [11] | [12] | [13] | [14] | [15] | [16] | [17] | [18] | [19] | [20]

N[C@H](CO)C(=O)O
inactive: [1] | [2] | [3] | [4]

CNCCC(Oc1ccccc1C)c1ccccc1 (stereo not drawn)
inactive: [1] | [2] | [3] | [4]

Nc1cc(Cl)c(NC2=NCCN2)c(Cl)c1
inactive: [1] | [2] | [3] | [4]

CC(C)COC(=O)OCN1C(=O)CN(CCN2CC(=O)N(COC(=O)OCC(C)C)C(=O)C2)CC1=O
inactive: [1] | [2] | [3] | [4]

CC(C)C[C@H]1C(=O)N2CCC[C@H]2[C@]2(O)O[C@](NC(=O)[C@@H]3C=C4c5cccc6[nH]c(Br)c(c56)C[C@H]4N(C)C3)(C(C)C)C(=O)N12
inactive: [3] | [4]

CCN(CC)C(=O)N1CCN(C)CC1
inactive: [5] | [6] | [7] | [8] | [9] | [10] | [11] | [12] | [13] | [14] | [15] | [16] | [17] | [18] | [19]

COc1cc2c(cc1O)CC[C@@H]1[C@@H]2CC[C@]2(C)[C@@H](O)CC[C@@H]12
inactive: [1] | [2] | [3] | [4]

CN=C(NC#N)NCCSCc1csc(N=C(N)N)n1
inactive: [5] | [6] | [7] | [8] | [9] | [10] | [11] | [12] | [13] | [14] | [15] | [16] | [17] | [18] | [19]

C1CCc2nnnn2CC1
inactive: [1] | [2] | [3]

O=C(O)c1cc2cc(Cc3cccnc3)ccc2o1
inactive: [1] | [2] | [3] | [4]

O=C(O)CCCCC(=O)O
inactive: [5] | [6] | [7] | [8] | [9] | [10] | [11] | [12] | [13] | [14] | [15] | [16] | [17] | [18] | [19]

CCC(NC(C)C)C(O)c1ccc(O)c(O)c1 (stereo not drawn)
inactive: [1] | [3]

CN(C)CC/C=C1/c2ccccc2COc2ccc(CC(=O)O)cc21
inactive: [5] | [6] | [7] | [8] | [9] | [10] | [11] | [12] | [13] | [14] | [15] | [16] | [17] | [18] | [19]
